# High-throughput results deposited in PubChem by National Center for Advancing Translational Sciences (NCATS).
# Sampled rows, rich in hits. Any-hit rate of the full collection: about 2.8%.
# LDHA block – qHTS assay for inhibitors of human lactate dehydrogenase; L-lactate dehydrogenase A chain (Homo sapiens), P00338; purified LDHA, NADH/diaphorase-resazurin fluorescence; stronger effect = lower value; activity change, % (values are at about 110 or 230 µM); 480,000 tested, 0.15% active; in the data active means activity change below about -30%; inconclusive means mostly about -25% to -30%
#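 Enzyme activity of human lactate dehydrogenase 5 (2 nM; 0.06 mM NADH, 0.2 mM pyruvate, 5 min, RT) is measured via a resazurin/diaphorase fluorescence readout of residual NADH.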
# D3 antag – qHTS of D3 Dopamine Receptor Antagonist: qHTS; D(3) dopamine receptor (Homo sapiens), P35462; D3R cells, DiscoveRx beta-arrestin luminescence, antagonist mode; stronger effect = lower value; max response, negative = inhibition, %; 360,000 tested, 2.5% active; in the data active means max response below about -50%; inconclusive means no clear call, values can overlap the other calls
#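 Cells plated overnight at 1500 cells/well, then exposed to library compounds with dopamine controls for 90 minutes at 37 degrees C. DiscoveRx reagent added for 30–60 minutes at room temperature; luminescence read, quantitative HTS format.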
# pAkt inh – HTS Assay for Inhibitors of Akt Phophorylation: Primary Screen | Neuro2A IGF-stimulated pAkt S473 HTRF, 20 min; stronger effect = lower value | activity change, % for hits at 50 µM | 360,000 tested, 0.32% active; in the data active means activity change below about -80%; inconclusive means mostly about -51% to -80%
#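 Single-point screen (50 µM final compound) in Neuro2A cells stimulated 20 min with 6 nM IGF at 37 deg C. After lysis, Ser473-phosphorylated Akt read by HTRF (ex 330 nm, em 615/665 nm) as the 665/615 ratio.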
# RGS4 inhibitor – Inhibitors of Regulator of G Protein Signaling (RGS) 4: qHTS; Transcreener GDP fluorescence polarization, RGS4-accelerated GTP hydrolysis; Potency, µM (top dose mostly 114 µM), actives largely listed as inhibitors; 390,000 tested, 0.039% active; active means well fitted inhibition curve with a large enough effect; inconclusive means small, poorly fitted or top-dose-only effect; inactive means no such curve, though single readings can be large or run the other way; further: nearly all actives have a fitted effect of over 75% in size
# Target sequence (P49798 whole entry, looked up): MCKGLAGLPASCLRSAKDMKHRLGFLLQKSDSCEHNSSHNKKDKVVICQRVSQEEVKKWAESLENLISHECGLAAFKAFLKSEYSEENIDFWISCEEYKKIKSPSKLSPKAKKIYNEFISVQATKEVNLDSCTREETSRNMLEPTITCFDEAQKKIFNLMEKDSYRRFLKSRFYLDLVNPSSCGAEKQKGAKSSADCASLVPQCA
#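 MLSMR compounds (23 nl, pin-transferred) preincubated 10 min at room temperature with a 500nM (2x) first reagent, then RGS4 at 900nM (2x) plus Transcreener GDP mix added; fluorescence polarization (620/688 nm) read before and after 90 min at 30 °C.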
# D3 ag – qHTS of D3 Dopamine Receptor Agonist: qHTS; 410,000 tested, 0.58% active; D3R DiscoveRx beta-arrestin cells, luminescence, 90 min; D(3) dopamine receptor (Homo sapiens), P35462; max activation, %; in the data active means max activation above about 30%
#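 Agonist mode: compounds and dopamine controls were applied to plated cells for 90 min at 37 degrees C after an overnight attachment at 1500 cells/well. Luminescent read-out followed 30 - 60 minutes at room temperature with DiscoveRx detection reagent.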
# PI4K2A block – qHTS for small molecular inhibitors of PI4K2A; 420,000 tested, 0.13% active; Phosphatidylinositol 4-kinase type 2-alpha (Homo sapiens), Q9BTU6; activity change, negative = inhibition, % at 76.9 µM; purified PI4K2A, ADP-Glo luminescence, 1 h; stronger effect = lower value; AID 1346378, 2018; in the data active means activity change below about -50%; inconclusive means mostly about -30% to -49%
# Target sequence (Q9BTU6 whole entry, looked up): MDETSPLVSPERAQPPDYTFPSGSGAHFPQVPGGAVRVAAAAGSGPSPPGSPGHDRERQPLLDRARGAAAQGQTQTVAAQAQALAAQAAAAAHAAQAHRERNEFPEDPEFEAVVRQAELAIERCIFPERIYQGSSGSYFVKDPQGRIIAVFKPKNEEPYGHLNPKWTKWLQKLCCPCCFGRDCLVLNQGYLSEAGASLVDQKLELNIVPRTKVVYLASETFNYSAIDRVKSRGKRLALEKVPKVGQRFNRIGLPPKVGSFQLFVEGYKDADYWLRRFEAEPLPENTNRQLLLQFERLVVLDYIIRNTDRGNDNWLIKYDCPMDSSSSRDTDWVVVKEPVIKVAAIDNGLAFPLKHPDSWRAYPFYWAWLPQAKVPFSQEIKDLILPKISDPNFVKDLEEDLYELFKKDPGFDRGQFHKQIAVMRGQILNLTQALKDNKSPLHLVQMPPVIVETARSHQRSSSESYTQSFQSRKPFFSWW
#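 ADP-Glo luminescence measured ADP generated by PI4K2A enzyme (4 ug/mL before mixing) with 1.2 mM PI substrate (pre-mix) and 300 microM ATP (pre-mix). Tris pH7.5 buffer with MgCl2, Triton X-100; 1 h reaction at ambient temperature.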
# A number is an active result; - = inactive; ? = inconclusive; . = not tested or not shown; ! = a repeat was not active; [ ] = another dose, or the depositor's remark.
SMILES,LDHA block,D3 antag,pAkt inh,RGS4 inhibitor,D3 ag,PI4K2A block
Cn1c(-c2c(N)n(CCCc3ccccc3)c3nc4ccccc4nc23)nc2ccccc21,-,-,.,-,-,-
CCOC(=O)[C@H]1[C@H]2COc3ccc(C)cc3[C@@H]2N2C(=O)c3ccc(C)cc3NC(=O)[C@@]12C,-,-,-,-,-,-
CC(C)OCCN1CCN(c2oc(-c3ccco3)nc2C#N)CC1,-,.,.,.,.,.
Cc1cc(Cl)ccc1OCC(=O)NCc1cccc(NC(=O)C2CC2)c1,-,.,.,.,.,.
COC(=O)c1cc(CN2CCN(c3ccccc3)CC2)ccc1O,-,-56.4,-,-,-,-
COc1ccc(S(=O)(=O)N(CCCN2CCOCC2)Cc2cccc(OC)c2OC)cc1,-,-76.0,-,-,-,-
Cc1nn(C)c(C)c1C(=O)NCc1cccnc1N1CCOCC1,-,.,.,.,.,.
Cc1ncc(S(=O)(=O)c2ccc(Cl)cc2)c(-c2ccccc2)n1,-,-,-,-,-,-
COC(=O)C1C(O)=C(C=NCc2ccccc2)C(=O)CC1(C)C (configuration not stated),-,-,-114%,-,-,-
CCOC(=O)N1CCN(c2cc(C(=O)O)c3cc(NC(=O)C4CC4)ccc3n2)CC1,-,.,.,.,.,.
CC(C)(C)NC(=O)CC1C[C@H](C(=O)N2CCCCC2)[C@@]2(C)c3[nH]c4ccccc4c3CCN2C1=O (some centres not stated),-,-,-,-,-,-58.9
C=CCNc1oc(/C=C/c2cc(OC)c(OC)c(OC)c2)nc1C#N,-,.,.,.,.,.
CCN1C(=O)[C@H]2[C@H]3CN=C(SCc4ccc(C(=O)OC)cc4)N3[C@@](Cc3ccccc3)(C(=O)OC)[C@H]2C1=O,-,?,-,-,-,-
Cc1cc(NC(=O)C(=O)c2c[nH]c3ccc(Br)cc23)no1,-,.,.,.,.,.
c1ccc(OCCOCCN2CCOCC2)cc1,-,-,-,-,-,-
O=C(c1ccco1)N1CCN(Cc2nnc(-c3cccc(Cl)c3)o2)CC1,-,-,-,-,36.9,-
CC1=C(C(=O)OC(C)(C)C)C(c2cccc(F)c2)C(C#N)=C(N)O1 (configuration not stated),-,.,.,.,.,.
CCOC(=O)c1ccc(-c2ccc(/C=C/C(=O)c3cccc(N4CCOCC4)c3)o2)cc1,-,.,.,.,.,.
O=[N+]([O-])c1cc2c(cc1/C=N/n1c(-c3ccccn3)n[nH]c1=S)OCO2,-,-50.1,-,-,-,-
CC1=C/C(=N\NC(=S)Nc2cccnc2)CC(C)(C)C1,-,-51,-,-,-,-
O=C(COc1ccc(-n2cnnn2)cc1)NC1CCCCC1,-,-65.1,-,-,-,-
COc1ccc(OC)c(-c2csc(NC(=O)Cc3ccccc3OC)n2)c1,-,-62.6,-,-,-,-
CCc1ccc(NC(=O)Cn2nnc(-c3ccccc3N)n2)cc1,-,.,.,-,80,-
Cc1ccc(S(=O)(=O)Nc2cc(C(=O)NCCN(C)C)ccc2N2CCCCC2)cc1,-,-64.0,-,-,-,-
CCc1nnc(NS(=O)(=O)c2ccc(NC(=O)c3ccc(Cl)cc3)cc2)s1,-,-,-,-[11.4 µM],-,-
SMILES,LDHA block,D3 antag,pAkt inh,RGS4 inhibitor,D3 ag,PI4K2A block
CC1CCN(C(c2ccccc2)c2nnnn2C(C)(C)C)CC1 (configuration not stated),-,-,-,-,-,-
Cc1cccc(N2CCN(C(=O)C3CCN(c4ncnc5c4nc4n5CCCCC4)CC3)CC2C)c1 (configuration not stated),-,-,-,-,35!,-
COc1ccc(CCNC(=O)c2c(C)noc2C)cc1,-,-99.9,-,-,-,-
Cc1ccc(NC(=O)c2cccc(C(F)(F)F)c2)cc1NC(=O)c1[nH]cnc1C(N)=O,-,-,-,-,31,-
Cc1ccc(-c2nc(CN3CCCC3c3cccs3)co2)cc1 (configuration not stated),-,.,.,.,.,.
CCCn1c(=O)[nH]c(=O)c2c1nc(-c1ccccn1)n2CCOC,-,.,.,.,.,.
O=C(O)C(c1c[nH]c2cc(Cl)ccc12)N1CCN(Cc2cccc3ccccc23)CC1 (configuration not stated),-,.,.,.,.,.
OC(CC#CCN1CCCCC1)(c1ccccc1)c1ccccc1,-,-52,-,-,-,-
COc1ccc(OC)c(CC(=O)Nc2ccc3c(c2)c(=O)n(C)n3Cc2cccc(C(F)(F)F)c2)c1,-,-52,-,.,-,-
c1ccc(N2CCN(c3ncnc4c3oc3ccccc34)CC2)cc1,-,-,-,-,35.8,-
COc1ccc(-n2c(N)c(C(=O)NCc3ccco3)c3nc4ccccc4nc32)cc1,-,-,-,-,-,-
COCCNC(=O)c1onc(CSc2ccc(F)c(F)c2)c1C(=O)NCCOC,-,-,-,-,30.5,-
CCCCNCCOCCOc1ccc(Cl)cc1Br,-,-87.1,-,-,-,-
CSCCC(c1nnnn1C1CCCC1)N1CCN(C/C=C/c2ccccc2)CC1 (configuration not stated),-,-78.0,-,.,-,-
CC(=O)Nc1c(-c2cc(=O)oc3cc(C)c(Cl)cc23)oc2ccccc12,-,.,.,.,.,.
COC(=O)[C@]1(C)N[C@H](CN(C)C(=O)Nc2ccc(Cl)cc2)[C@@H]2C(=O)N(Cc3ccccc3)C(=O)[C@@H]21,-,?,-,-,-,-
COc1cccc(C(c2nnnn2Cc2ccccc2)N2CCN(C3CCCC3)CC2)c1OC (configuration not stated),-,-,-,-,-,-
NNCCc1ccccc1,-,-112.7,-,?,-,-
O=C1c2ccccc2C(=O)C1c1ccc(O)cc1,-,-,-,-,-,-
Cn1nc(C(=O)OCCOc2cccc(Br)c2)c2ccccc2c1=O,-,.,.,.,.,.
O=C(Cn1cc(C(=O)c2ccco2)c2ccccc21)NCc1ccco1,-,-,-105.1%,-,-,-
CCCNC(=O)c1ccc2nc(-c3ccccc3)c(-c3ccccc3)nc2c1,-,-,-120%,-[11.4 µM],-,-
CC1(C)CC(=O)C2=C(C1)OC1=C(C(=O)CC(C)(C)C1)C2c1cccc([N+](=O)[O-])c1,-,-78.3,-,.,-,-
Cc1nc2sc3c(c2c2nc(C(=O)NCc4ccccc4)nn12)CC(C)(C)OC3,-,.,.,.,.,.
